Reference: the supplement of paper PMC4466140

Assays:
Assay in all cases: SPOT peptide array binding signal intensity (averaged, normalized) (arbitrary units (background-subtracted, floor 0; scale differs between SH3 domains)); higher = stronger binding of the SH3 domain to the peptide
[1] = molecular target: AgAbp1
Summary of the method: (§1)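 Detection of bound protein relied on anti-GST antibody, an HRP anti-mouse secondary and luminol, with imaging and quantification in Genespotter. The bound protein was GST-fused SH3 domains from four yeast species, incubated at 10 μg/ml overnight at 4°C in TBS-based blocking buffer on cellulose membranes carrying synthetic 15-mer peptides with cysteines replaced by serines. Binding signal is normalized, background-subtracted spot intensity averaged over replicates, in arbitrary units that differ between domains.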

[2] = molecular target: AgBbc1
Summary of the method: as §1

[3] = molecular target: AgBem1-D1
Summary of the method: as §1

[4] = molecular target: AgBzz1-D1
Summary of the method: as §1

[5] = molecular target: AgBzz1-D2
Summary of the method: as §1

[6] = molecular target: AgCyk3
Summary of the method: as §1

[7] = molecular target: AgFus1
Summary of the method: as §1

[8] = molecular target: AgHof1
Summary of the method: as §1

[9] = molecular target: AgHse1
Summary of the method: as §1

[10] = molecular target: AgLsb1
Summary of the method: as §1

[11] = molecular target: AgLsb4
Summary of the method: as §1

[12] = molecular target: AgMyo5
Summary of the method: as §1

[13] = molecular target: AgNbp2
Summary of the method: as §1

[14] = molecular target: AgRvs167
Summary of the method: as §1

[15] = molecular target: AgSho1
Summary of the method: as §1

[16] = molecular target: AgSla1-D1-D2
Summary of the method: as §1

[17] = molecular target: AgSla1-D3
Summary of the method: as §1

[18] = molecular target: CaAbp1-D1
Summary of the method: as §1

[19] = molecular target: CaAbp1-D2
Summary of the method: as §1

[20] = molecular target: CaBbc1
Summary of the method: as §1

[21] = molecular target: CaBem1-D1
Summary of the method: as §1

[22] = molecular target: CaBzz1-D1
Summary of the method: as §1

[23] = molecular target: CaBzz1-D2
Summary of the method: as §1

[24] = molecular target: CaCyk3
Summary of the method: as §1

[25] = molecular target: CaFus1
Summary of the method: as §1

[26] = molecular target: CaHof1
Summary of the method: as §1

[27] = molecular target: CaHse1
Summary of the method: as §1

[28] = molecular target: CaLsb1
Summary of the method: as §1

[29] = molecular target: CaLsb4
Summary of the method: as §1

[30] = molecular target: CaMyo5
Summary of the method: as §1

[31] = molecular target: CaNbp2
Summary of the method: as §1

[32] = molecular target: CaRvs167
Summary of the method: as §1

[33] = molecular target: CaRvs167-3
Summary of the method: as §1

[34] = molecular target: CaSho1
Summary of the method: as §1

[35] = molecular target: CaSla1-D1-D2
Summary of the method: as §1

[36] = molecular target: CaSla1-D3
Summary of the method: as §1

[37] = molecular target: ScAbp1
Summary of the method: as §1

[38] = molecular target: ScBbc1
Summary of the method: as §1

[39] = molecular target: ScBem1-D1
Summary of the method: as §1

[40] = molecular target: ScBzz1-D1
Summary of the method: as §1

[41] = molecular target: ScBzz1-D2
Summary of the method: as §1

[42] = molecular target: ScCyk3
Summary of the method: as §1

[43] = molecular target: ScFus1
Summary of the method: as §1

[44] = molecular target: ScHof1
Summary of the method: as §1

[45] = molecular target: ScHse1
Summary of the method: as §1

[46] = molecular target: ScLsb1
Summary of the method: as §1

[47] = molecular target: ScLsb2
Summary of the method: as §1

[48] = molecular target: ScLsb3
Summary of the method: as §1

[49] = molecular target: ScLsb4
Summary of the method: as §1

[50] = molecular target: ScMyo3
Summary of the method: as §1

[51] = molecular target: ScMyo5
Summary of the method: as §1

[52] = molecular target: ScNbp2
Summary of the method: as §1

[53] = molecular target: ScPex13
Summary of the method: as §1

[54] = molecular target: ScRvs167
Summary of the method: as §1

[55] = molecular target: ScSho1
Summary of the method: as §1

[56] = molecular target: ScSla1-D1-D2
Summary of the method: as §1

[57] = molecular target: ScSla1-D3
Summary of the method: as §1

[58] = molecular target: SpAbp1-D1
Summary of the method: as §1

[59] = molecular target: SpBbc1
Summary of the method: as §1

[60] = molecular target: SpBzz1-D1
Summary of the method: as §1

[61] = molecular target: SpBzz1-D2
Summary of the method: as §1

[62] = molecular target: SpCyk3
Summary of the method: as §1

[63] = molecular target: SpHof1
Summary of the method: as §1

[64] = molecular target: SpHof1-2
Summary of the method: as §1

[65] = molecular target: SpHof1-3
Summary of the method: as §1

[66] = molecular target: SpHse1
Summary of the method: as §1

[67] = molecular target: SpLsb1
Summary of the method: as §1

[68] = molecular target: SpLsb4
Summary of the method: as §1

[69] = molecular target: SpMyo1
Summary of the method: as §1

[70] = molecular target: SpNbp2
Summary of the method: as §1

[71] = molecular target: SpPex13
Summary of the method: as §1

[72] = molecular target: SpRvs167
Summary of the method: as §1

[73] = molecular target: SpSla1-D1-D2
Summary of the method: as §1

[74] = molecular target: SpSla1-D3
Summary of the method: as §1

B1: unnamed (peptide)
chain: NPTKSPPPPPSPSTM
B1 was tested, and the “SPOT peptide array binding signal intensity” value [1] was at most 0, the “SPOT peptide array binding signal intensity” value [2] was at most 0 and the “SPOT peptide array binding signal intensity” value [3] was 26. The “SPOT peptide array binding signal intensity” value [4] was 126, the “SPOT peptide array binding signal intensity” value [5] was 63.5 and the “SPOT peptide array binding signal intensity” value [6] was at most 0. For the same binder, the “SPOT peptide array binding signal intensity” value [7] was at most 0, the “SPOT peptide array binding signal intensity” value [8] was 7 and the “SPOT peptide array binding signal intensity” value [9] was 16. The “SPOT peptide array binding signal intensity” value [10] was 1.25, the “SPOT peptide array binding signal intensity” value [11] was at most 0 and the “SPOT peptide array binding signal intensity” value [12] was 232. For the same binder, the “SPOT peptide array binding signal intensity” value [13] was at most 0, the “SPOT peptide array binding signal intensity” value [14] was at most 0 and the “SPOT peptide array binding signal intensity” value [15] was at most 0. For the same binder, the “SPOT peptide array binding signal intensity” value [16] was at most 0, the “SPOT peptide array binding signal intensity” value [17] was 128 and the “SPOT peptide array binding signal intensity” value [18] was 7. For the same binder, the “SPOT peptide array binding signal intensity” value [19] was at most 0, the “SPOT peptide array binding signal intensity” value [20] was at most 0 and the “SPOT peptide array binding signal intensity” value [21] was 5. The “SPOT peptide array binding signal intensity” value [22] was 3240, the “SPOT peptide array binding signal intensity” value [23] was 1620 and the “SPOT peptide array binding signal intensity” value [24] was 7.5. For the same binder, the “SPOT peptide array binding signal intensity” value [25] was 60, the “SPOT peptide array binding signal intensity” value [26] was at most 0 and the “SPOT peptide array binding signal intensity” value [27] was 4. The “SPOT peptide array binding signal intensity” value [28] was 0.5, the “SPOT peptide array binding signal intensity” value [29] was at most 0 and the “SPOT peptide array binding signal intensity” value [30] was 48. The “SPOT peptide array binding signal intensity” value [31] was 45, the “SPOT peptide array binding signal intensity” value [32] was 0.667 and the “SPOT peptide array binding signal intensity” value [33] was 1. For the same binder, the “SPOT peptide array binding signal intensity” value [34] was 10.5, the “SPOT peptide array binding signal intensity” value [35] was 49 and the “SPOT peptide array binding signal intensity” value [36] was 30. The “SPOT peptide array binding signal intensity” value [37] was at most 0, the “SPOT peptide array binding signal intensity” value [38] was at most 0 and the “SPOT peptide array binding signal intensity” value [39] was at most 0. The “SPOT peptide array binding signal intensity” value [40] was 274, the “SPOT peptide array binding signal intensity” value [41] was 22 and the “SPOT peptide array binding signal intensity” value [42] was at most 0. For the same binder, the “SPOT peptide array binding signal intensity” value [43] was at most 0, the “SPOT peptide array binding signal intensity” value [44] was 1 and the “SPOT peptide array binding signal intensity” value [45] was 21.5. For the same binder, the “SPOT peptide array binding signal intensity” value [46] was at most 0, the “SPOT peptide array binding signal intensity” value [47] was at most 0 and the “SPOT peptide array binding signal intensity” value [48] was at most 0. The “SPOT peptide array binding signal intensity” value [49] was at most 0, the “SPOT peptide array binding signal intensity” value [50] was 771 and the “SPOT peptide array binding signal intensity” value [51] was 343. For the same binder, the “SPOT peptide array binding signal intensity” value [52] was 47.5, the “SPOT peptide array binding signal intensity” value [53] was 80 and the “SPOT peptide array binding signal intensity” value [54] was at most 0. For the same binder, the “SPOT peptide array binding signal intensity” value [55] was 18, the “SPOT peptide array binding signal intensity” value [56] was at most 0 and the “SPOT peptide array binding signal intensity” value [57] was 11.5. For the same binder, the “SPOT peptide array binding signal intensity” value [58] was at most 0, the “SPOT peptide array binding signal intensity” value [59] was at most 0 and the “SPOT peptide array binding signal intensity” value [60] was 548. The “SPOT peptide array binding signal intensity” value [61] was 7.25, the “SPOT peptide array binding signal intensity” value [62] was 4 and the “SPOT peptide array binding signal intensity” value [63] was 1.25. For the same binder, the “SPOT peptide array binding signal intensity” value [64] was 4, the “SPOT peptide array binding signal intensity” value [65] was 0.5 and the “SPOT peptide array binding signal intensity” value [66] was 94. The “SPOT peptide array binding signal intensity” value [67] was 1, the “SPOT peptide array binding signal intensity” value [68] was at most 0 and the “SPOT peptide array binding signal intensity” value [69] was 468. For the same binder, the “SPOT peptide array binding signal intensity” value [70] was at most 0, the “SPOT peptide array binding signal intensity” value [71] was at most 0 and the “SPOT peptide array binding signal intensity” value [72] was 2. For the same binder, the “SPOT peptide array binding signal intensity” value [73] was at most 0 and the “SPOT peptide array binding signal intensity” value [74] was at most 0.
